Tg IFNy HTS = T. gondii growth inhibition with IFN-gamma, primary screen, cell-based; hit rate 3.8% among 69,000; activity change, negative = inhibition, % (concentration not given with the values); Toxoplasma gondii growth in IFN-gamma-treated host cells; hits give low values; in the data active = activity change below about -70%, passing the limit was not always enough;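 note: host cells are HeLa cells infected with Toxoplasma gondii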
* marks the source's active call; other numbers are inactive results; i = inactive; ! = repeats disagree. The sample as a whole holds a higher share of hits than the screen did.

SMILES	Tg IFNy HTS
CCc1cnc(N2CCC3(CC(N(C)Cc4ccccn4)CO3)C2)nc1 (centres undefined)	-23
Cc1ccc(C)c(NC(=O)N2CCC3(CC2)Nc2cc(C)ccc2-n2cccc23)c1	-54
COc1cc(CN2CCCC(C(=O)c3cccc(C(F)(F)F)c3)C2)cc2c1OCO2 (centres undefined)	-43
Cc1cccc(CN2CCOCC3(CCN(c4ccccn4)C3)C2)n1 (centres undefined)	-43
Cc1ccc(Nc2nc(C(=O)NC3CCS(=O)(=O)C3)nc3ccccc23)cc1 (centres undefined)	16
Cc1ccsc1CN(C)C(=O)c1cc(CC(C)C)nc(N)n1	-1
C[C@@H](NC(=O)C[C@H]1CC[C@@H]2[C@@H](COc3ccc(NS(=O)(=O)c4ccc(Cl)cc4)cc3C(=O)N2C)O1)c1ccccc1	-89*
CN(Cc1ccc(-n2cccn2)cc1)Cc1cccc2nccnc12	16
CCCN1CCCn2c(nc(CNC(=O)c3cnoc3C)cc2=O)C1	8
CC(C)CC(NC(=O)C(=O)N1CCc2ccccc2C1)c1ncnn1C (centres undefined)	0
CCN(CC)CCNC(=O)c1ccccc1I	12
COc1ccc2[nH]cc(CCNc3ccc(S(=O)(=O)c4ccc(Cl)cc4)nn3)c2c1	37
CC(=O)Nc1cccc(C(=O)N(C/C=C/c2ccccc2)CCO)c1	5
C[C@@H]1CCCCO[C@H](CN(C)Cc2ccncc2)[C@H](C)CN([C@@H](C)CO)C(=O)c2cc(NS(=O)(=O)c3ccc(Cl)cc3)ccc2O1	32
Cc1nsc(NC(=O)NC2CCN(Cc3ccccc3Cl)CC2)n1	-6
CC(C)CN1C[C@@H]2[C@@H](C1)C(=O)NC21CCN(C(=O)Nc2ccc(Cl)cc2)CC1	-109*
Cc1noc(C)c1CN1CC2(CCN(C(=O)N(C)C)C2)CC1=O (centres undefined)	29
Cc1cc(I)ccc1Nc1c(C(=O)NOCC2CC2)cc(F)c(F)c1F	-82*
CN(C)C[C@@]12COC[C@H]1CN(S(=O)(=O)c1cccc(F)c1)C2	-39
Cc1ccc(C)c(NC(=O)C(=O)NCCc2sc(-c3ccc(F)cc3)nc2C)c1	123
Cc1cccc(-c2nc(Cn3nnc(C(=O)NCc4ccc(F)c(Cl)c4)c3C)c(C)o2)c1	-93*
Cc1cc(C)c(CN2CC[C@H](CO)[C@H](O)C2)c(-n2cccn2)c1	2
Cc1nnc(NC(=O)CSc2ccccn2)s1	10
CCCN1C(=O)CCc2cc(NC(=O)c3cc(SC)ccc3Cl)ccc21	11
O=C1CCCN1CCCNc1ccc(Cl)nn1	40
SMILES	Tg IFNy HTS
Cn1cc(CN2CCC(CNC(=O)c3cnc4ccccc4c3)C2)cn1 (centres undefined)	-10
Cn1ccnc1-c1ccc(N2CCN(C/C=C/c3ccccc3)CC2)nn1	13
COCCN1C[C@@H]2C[C@H](C(=O)Nc3ccccc3)[C@@H](C1)O2	4
COc1ccc2c(Oc3ccc(NC(=O)c4c(C)n(CC(C)(C)O)n(-c5ccccc5)c4=O)nc3)ccnc2c1	-73*
CC1=C(C(=O)NCCCN2CCCCCC2)C2(CCN(S(C)(=O)=O)CC2)OC1=O	24
Cc1ccccc1-c1nc(Cn2c(=O)cc(C(=O)N3CCCCC3)c3ccccc32)c(C)o1	4
CCN(CC)CCNc1ccc(CO)c2sc3ccccc3c(=O)c12	-97*!
O=C(NCCc1ccccn1)Nc1nnc(-c2ccc(F)cc2)s1	-5
COc1ccc(C(=O)Nc2cc3c(C)cc(=O)oc3cc2C)o1	-5
OC1CCN(c2ccnc(N3CCC(O)(c4ccc(Cl)cc4)CC3)n2)C1 (centres undefined)	-5
C[C@@H]1CN([C@H](C)CO)C(=O)c2cc(C#CC3(O)CCCC3)cnc2O[C@H]1CN(C)S(=O)(=O)c1cccc(F)c1	i
COc1cccc(CC2CN(C(=O)COc3ccccc3O)CCO2)c1 (centres undefined)	0
O=C(NCCc1csc(-c2ccc(F)cc2)n1)C1CCCCC1	-34
Cc1oc(-c2ccc(C(=O)N3CCCCCC3)cc2)nc1CN1CCc2ccccc21	-101*
Cn1cc(-c2cnc(-c3ccnn3C)nc2)cc1C(=O)NC(C)(C)C	40
COCCN1C(=O)CCc2cc(NS(=O)(=O)c3ccc(Cl)s3)ccc21	21
CC1CCCCN1Cc1cccc(N)c1 (centres undefined)	1
Cc1cc(C)nc(SCC(=O)N2CCC(c3noc(-c4ccccn4)n3)CC2)n1	-9
O=C1Cc2c([nH]c3ccc(Br)cc23)-c2ccccc2N1	3
O=c1ncn(Cc2ccccn2)cc1-c1ccccc1	44
Cc1nn(C)c(C)c1CNC(=O)Nc1csc2ccccc12	-64
COc1cccc(CNC(=O)Cn2ncc3c(N4CCOCC4)ncnc32)c1	64
CCCn1ccnc1CN1CCc2[nH]nc(-c3ccc4c(c3)OCO4)c2C1	-41
FC(F)(F)c1cccc(NC(=S)Nc2cccc(C(F)(F)F)c2)c1	19
NC(N)=N/N=C/c1ccc(OS(=O)(=O)c2ccccc2)cc1	-77*
SMILES	Tg IFNy HTS
Cc1occc1C(=O)N1CCNCC1C(=O)NCc1ccccn1 (centres undefined)	-1
Cc1ccoc1C(=O)N1C[C@H](OCc2cccnc2)[C@@H]2OCCC[C@@H]21	5
O=C1c2cccc(O)c2C(=O)c2c(O)cc(CO)cc21	-62
COc1ccc(-c2cc3c(=O)n(Cc4nc(-c5ccc(OC(C)C)cc5)oc4C)ccn3n2)cc1	-54
Cc1nc2nc(CC(=O)Nc3nc4c(s3)CCCCCC4)[nH]n2c(=O)c1C	-39
CCOc1ccccc1CN(C)Cc1cc(-c2ccncc2)no1	21
Cc1ccc(S(=O)(=O)N2CCC3(CC2)Nc2ccc(C)c(C)c2-n2cccc23)cc1C	-25
CCc1ccc(S(=O)(=O)N2CCC3(CC2)NCCN=C3NCc2ccccc2OC)cc1	18
O=C(Nc1cnn(-c2ncncc2N2CCSCC2)c1)NC1CCCCC1	18
CN(CC1COc2ccccc2O1)C(=O)Cn1cc(NC(=O)c2ccccn2)cn1 (centres undefined)	24
FC(F)(F)c1cc(Sc2cc(C(F)(F)F)nc3ccccc23)c2ccccc2n1	-11
Cc1ccc(NC(=O)Cn2ncc3c(N4CCCCCC4)ncnc32)cc1F	-101*
CC(=O)O[C@H]1CC[C@H]2[C@@H]3CCc4cc(O)ccc4[C@H]3CC[C@]12C	-6
COc1ccccc1-c1cc(NC(=O)c2cccc(Cn3ccnc3C)c2)n(C)n1	-7
O=C1CCCc2c1[nH]c1ccc(-c3ccccc3CO)cc21	-75*
Cc1ccc(C(NC(=O)c2cc(CN3CCOCC3)c(C)o2)c2ccncc2)cc1C (centres undefined)	-3
COc1cccc2c1OCC(C(=O)N(C)CC1OCCc3ccccc31)C2 (centres undefined)	-13
C[C@]12OC(C[C@]1(O)CO)n1c3ccccc3c3c4c(c5c6ccccc6n2c5c31)CNC4=O	-82*
Cc1oc(C2CCN(C(=O)Nc3cccc(F)c3C)CC2)nc1C(=O)N(C)C	-79*

High-throughput results deposited in PubChem BioAssay by Broad Institute.
